# According to PubChem BioAssay AID1159580 (chemical genetic matrix, 2015):
# Out of some 5,500 compounds screened, about 2,000 (36%) were called active. Not shown: some 18% with an inconclusive outcome. The list shows a part of the results. A number with no mark means an inactive call. Cut-off read from the data, not from the text of the source: active = normalized growth mostly below about 0.91 (no sharp cut-off); inconclusive = no clear call, values can overlap the other calls; inactive = mostly above about 0.92.
# Assay: chemical genetic growth profiling, strain panel (AID 1159580);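 note: tested at 20 µM; growth read once vehicle control cultures reached saturation at 30 °C; 1 = growth at the plate median or of vehicle wells; lower values mean less growth of the strain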
# Conditions: growth OD
# [1] = S. cerevisiae deletion strains, locus YAL013W, strain DEP1, active compounds read low
# [2] = S. cerevisiae deletion strains, locus YBR229C, strain ROT2, active compounds read low
# [3] = S. cerevisiae deletion strains, locus YCL061C, strain MRC1, active compounds read low
# [4] = S. cerevisiae deletion strains, locus YDL101C, strain DUN1, active compounds read low
# [5] = S. cerevisiae deletion strains, locus YDR150W, strain NUM1, active compounds read low
# [6] = S. cerevisiae deletion strains, locus YEL061C, strain CIN8, active compounds read low
# [7] = S. cerevisiae deletion strains, locus YGR078C, strain PAC10, active compounds read low
# [8] = S. cerevisiae deletion strains, locus YGR229C, strain SMI1, active compounds read low
# [9] = S. cerevisiae deletion strains, locus YHR030C, strain SLT2, active compounds read low
# [10] = S. cerevisiae deletion strains, locus YHR087W, strain rtc3, active compounds read low
# [11] = S. cerevisiae deletion strains, locus YJR043C, strain POL32, active compounds read low
# [12] = S. cerevisiae deletion strains, locus YJR075W, strain HOC1, active compounds read low
# [13] = S. cerevisiae deletion strains, locus YKL190W, strain CNB1, active compounds read low
# [14] = S. cerevisiae deletion strains, locus YLR039C, strain RIC1, active compounds read low
# [15] = S. cerevisiae deletion strains, locus YLR058C, strain SHM2 (second series), active compounds read low
# [16] = S. cerevisiae deletion strains, locus YLR085C, strain ARP6, active compounds read low
# [17] = S. cerevisiae deletion strains, locus YLR262C, strain YPT6, active compounds read low
# [18] = S. cerevisiae deletion strains, locus YML094W, strain GIM5, active compounds read low
# [19] = S. cerevisiae deletion strains, locus YMR219W, strain ESC1, active compounds read low
# [20] = S. cerevisiae deletion strains, locus YMR263W, strain SAP30, active compounds read low
# [21] = S. cerevisiae deletion strains, locus YNL128W, strain TEP1, active compounds read low
# [22] = S. cerevisiae deletion strains, locus YNL153C, strain GIM3, active compounds read low
# [23] = S. cerevisiae deletion strains, locus YNL298W, strain CLA4 (second series), active compounds read low
# [24] = S. cerevisiae deletion strains, locus YNL322C, strain KRE1, active compounds read low
# [25] = S. cerevisiae deletion strains, locus YNR030W, strain Alg12, active compounds read low
# [26] = S. cerevisiae deletion strains, locus YPL055C, strain LGE1, active compounds read low
# [27] = S. cerevisiae deletion strains, locus YPL241C, strain CIN2, active compounds read low
# [28] = S. cerevisiae deletion strains, locus YPR135W, strain CTF4, active compounds read low
compound,measurement,setting,value
c1ccc(-c2csc(-c3ccncc3)n2)cc1,normalized growth,[1],0.916 (active)
same,normalized growth,[2],0.979
same,normalized growth,[3],0.944
same,normalized growth,[4],0.967
same,normalized growth,[5],0.934
same,normalized growth,[6],0.914
same,normalized growth,[7],0.974
same,normalized growth,[8],0.958
same,normalized growth,[9],0.22 (active)
same,normalized growth,[10],0.981
same,normalized growth,"S. cerevisiae deletion strains, locus YJL187C, strain SWE1, active compounds read low",1.03
same,normalized growth,[11],0.974
same,normalized growth,[12],0.987
same,normalized growth,[13],0.894 (active)
same,normalized growth,[14],0.371 (active)
same,normalized growth,[15],0.972
same,normalized growth,[16],0.535 (active)
same,normalized growth,[17],0.384 (active)
same,normalized growth,[18],0.814 (active)
same,normalized growth,[19],0.971
same,normalized growth,[20],0.946
same,normalized growth,"S. cerevisiae deletion strains, locus YMR307W, strain GAS1, active compounds read low",0.737
same,normalized growth,[21],0.937
same,normalized growth,[22],0.964
same,normalized growth,[23],0.829 (active)
same,normalized growth,[24],0.989
same,normalized growth,[25],0.901
same,normalized growth,"S. cerevisiae deletion strains, locus YOL006C, strain TOP1, active compounds read low",0.379 (active)
same,normalized growth,[26],0.832
same,normalized growth,[27],0.8 (active)
same,normalized growth,[28],0.515 (active)
c1ccc(-c2nc(-c3cccs3)cs2)cc1,normalized growth,[1],0.916 (active)
same,normalized growth,[2],0.877 (active)
same,normalized growth,[3],0.895 (active)
same,normalized growth,[4],0.988
same,normalized growth,[5],0.939
same,normalized growth,[6],0.838 (active)
same,normalized growth,[7],0.88 (active)
same,normalized growth,[9],0.166 (active)
same,normalized growth,[10],0.744 (active)
same,normalized growth,[11],0.973
same,normalized growth,[12],0.707 (active)
same,normalized growth,[14],0.273 (active)
same,normalized growth,[15],0.859 (active)
same,normalized growth,[16],0.408 (active)
same,normalized growth,[17],0.274 (active)
same,normalized growth,[18],0.866 (active)
same,normalized growth,[19],0.919 (active)
same,normalized growth,[20],0.931
same,normalized growth,[22],0.983
same,normalized growth,[23],0.714 (active)
same,normalized growth,[24],0.914 (active)
same,normalized growth,[25],0.693 (active)
same,normalized growth,[26],0.768 (active)
same,normalized growth,[27],0.813 (active)
same,normalized growth,[28],0.341 (active)
OC(c1ccccc1)(c1ccccc1)c1ccncc1,normalized growth,[1],1.05
same,normalized growth,[2],1
same,normalized growth,[4],1
same,normalized growth,[5],1.01
same,normalized growth,[6],0.991
same,normalized growth,[7],1.02
same,normalized growth,[8],0.997
same,normalized growth,[9],1.03
same,normalized growth,[10],1.02
same,normalized growth,[11],1.01
same,normalized growth,[12],0.984
same,normalized growth,[13],0.996
same,normalized growth,[14],1.03
same,normalized growth,[15],0.996
same,normalized growth,[16],1.19
same,normalized growth,[17],0.997
same,normalized growth,[18],1.04
same,normalized growth,[19],0.999
same,normalized growth,[20],1.03
same,normalized growth,[21],0.999
same,normalized growth,[22],1.02
same,normalized growth,[23],1.01
same,normalized growth,[24],1
same,normalized growth,[25],1.03
same,normalized growth,[26],1.09
same,normalized growth,[27],1.1
same,normalized growth,[28],1.14
same,normalized growth,"S. cerevisiae strains, strain wild type, active compounds read low",1.01
